Assay results reported in ChEMBL document CHEMBL4513216, “Probing the Open Global Health Chemical Diversity Library for Multistage-Active Starting Points for Next-Generation Antimalarials” (ACS Infect Dis, 2020).
Hit rate of the full screen: of about 68,000 compounds, about 2,700 (4%) showed an effect of 50% or more. The entries come from a sample that favours strong results as a whole.

These compounds were tested on Plasmodium berghei (assay: Screen against P. berghei liver stage (PbLuc), transformed with Luciferase, at 2uM). Conditions: tested at 2 uM.
Format: functional, HepG2

First: NC(=O)CN1CCCN(C(=O)Cc2ccc(Br)cc2)CC1
Second: COCC(=O)N1CCCN(Cc2c(C)nc3ccc(Cl)cn23)CC1
The INHIBITION of the first is lower: 11.24% for the first, 12.43% for the second.

Compared with Cc1nnc(CN(C)CCCOc2cccc(Cl)c2)o1, Cc1nnc(CN(C)CCOc2cccc(Cl)c2)o1 is higher in INHIBITION: -33.74% for the first, 70.83% for the second.

First: CN(CCOc1cccc(Cl)c1)Cc1nnc(C(C)(C)C)o1
Second: Cc1noc(C)c1S(=O)(=O)NC(=O)COc1cccc(C(C)C)c1
The INHIBITION of the first is lower: -19% for the first, 42.99% for the second.

Going from CCc1nc(C2CCCN2C(=O)c2ccc3c(c2)COC3)no1 (stereo not drawn) to Cc1cc(C2CCCN2C(=O)c2ccc(OCC(N)=O)cc2)no1 (stereo not drawn), the INHIBITION rises from 16.18% to 34.18%.

Going from CS(=O)(=O)N(Cc1ccon1)c1ccc2c(c1)OCO2 to CC(Cn1ccnc1)NC(=O)NCCc1ccc2c(c1)OCCO2 (stereo not drawn), the INHIBITION falls from 37.25% to -14.3%.

Going from OC1(CN2CCOC(Cn3cccn3)C2)CCCCC1 (stereo not drawn) to Cc1cc(CN2CCCC(CNC(=O)Cn3cccn3)C2)oc1C (stereo not drawn), the INHIBITION rises from -1.88% to 2.9%.

Going from O=C(Cc1ccccn1)N1CCN(CC2CC2)c2ncccc2C1 to O=C1N(Cc2ccccn2)C[C@H]2CN(S(=O)(=O)c3ccccc3)CCN12, the INHIBITION rises from 16.87% to 50.72%.

Compared with COc1cccc2c(=O)n(CCN3CCNCC3)cnc12, O=c1c2cccc(F)c2ncn1CCN1CCNCC1 is higher in INHIBITION: 50.61% for the first, 65.76% for the second.

Going from O=c1c2cccc(F)c2ncn1CCN1CCOCC1 to CN1CCN(CCn2cnc3c(F)cccc3c2=O)CC1, the INHIBITION rises from 25.37% to 30.42%.

First: COc1cccc2c(=O)n(Cc3cccnc3)cnc12
Second: COc1cccc2c(=O)n(C3CCNCC3)cnc12
The INHIBITION of the first is lower: -66.95% for the first, 24.6% for the second.

First: CC(C)N1CCN(CCn2cnc3c(F)cccc3c2=O)CC1
Second: O=c1c2cccc(C(F)(F)F)c2ncn1CCN1CCNCC1
The INHIBITION of the first is lower: -13.34% for the first, 50.61% for the second.

Compared with Cc1csc2c(=O)n(CCN3CCNCC3)cnc12, CC(=O)NCC(=O)N1CCCC1c1ccc(CN2CCOCC2)cn1 (stereo not drawn) is higher in INHIBITION: 23.68% for the first, 26.22% for the second.

First: CN(Cc1nccn1CC(F)(F)F)C(=O)c1ccc(F)c(F)c1
Second: CN(Cc1nccn1CC(F)(F)F)C(=O)c1ccc(F)cc1F
The INHIBITION of the first is lower: 32.57% for the first, 73.96% for the second.

Compared with COc1cc(C(=O)N(C)Cc2nccn2CC(F)(F)F)ccc1C, Cc1ccc(C(=O)N(C)Cc2nccn2CC(F)(F)F)cn1 is higher in INHIBITION: -5.68% for the first, -4.59% for the second.

Going from CCOc1ccc(C(=O)N(C)Cc2nccn2CC(F)(F)F)cc1 to CN(Cc1nccn1CC(F)(F)F)C(=O)c1cccc(N(C)C)c1, the INHIBITION falls from 52.57% to 27.53%.

Going from COCC(=O)NC(C)Cc1cccc(Cl)c1 (stereo not drawn) to CNC(=O)N1CC[C@@H]2CN(Cc3cccc(OC)c3)S(=O)(=O)[C@@H]2CC1, the INHIBITION falls from -20.82% to -72.58%.

Compared with CC[C@H]1CN(C(=O)c2cnc(CN3CCCC3)s2)CC[C@@]1(C)O, O=C(CCCc1cn[nH]c1)N1C[C@@H](CN2CCCCCC2)[C@@H](CO)C1 is higher in INHIBITION: -47.18% for the first, -5.41% for the second.

Compared with Cc1ccc([C@@H]2CN(S(=O)(=O)N(C)C)C[C@H]2N(C)C)cc1, Cc1ccc([C@@H]2CN(S(=O)(=O)C(C)C)C[C@H]2N(C)C)cc1 is lower in INHIBITION: 28.49% for the first, 4.47% for the second.

Compared with Cc1ccc([C@@H]2CN(S(=O)(=O)N3CCC(C)CC3)C[C@H]2N(C)C)cc1, CC(=O)N1CCC(N2CCN3C(=O)N(Cc4ccccn4)C[C@H]3C2)CC1 is lower in INHIBITION: 65.1% for the first, 37.54% for the second.

Going from CN(C)C(=O)CN1CCC(c2c(C(N)=O)sc3ncccc23)C1 (stereo not drawn) to Cc1nc(N)sc1C(=O)N1CCCC(c2nccn2CCCN(C)C)C1 (stereo not drawn), the INHIBITION rises from -21.9% to 29.02%.

First: CCn1ccnc1C1CCCN(C(=O)c2sc(C)nc2C)C1 (stereo not drawn)
Second: Cc1nc(C)c(C(=O)N2CCCC(c3cnccn3)C2)s1 (stereo not drawn)
The INHIBITION of the first is higher: 58.56% for the first, 38.65% for the second.

Compared with CC(=O)N1CCOC2(CCN(C(=O)c3cnoc3C)CC2)C1, CN(C)CC(=O)N1CCC2(CC1)CN(c1ncccn1)CCO2 is higher in INHIBITION: -21.09% for the first, 25.4% for the second.

First: CC(C)c1cccc(-n2cc(O)c(C(N)=O)n2)c1
Second: CC(C)c1cccc(-n2cc(O)c(C(=O)O)n2)c1
The INHIBITION of the first is lower: 11.9% for the first, 50.61% for the second.

First: CC(C)c1ccc(-n2cc(O)c(C(=O)O)n2)cc1
Second: Cc1noc(C)c1S(=O)(=O)NC(=O)COc1ccc(C(C)C)cc1
The INHIBITION of the first is higher: 23.16% for the first, 19.71% for the second.

Compared with CCC(C)n1cnc(S(=O)(=O)N(Cc2cccnc2)C(C)C)c1 (stereo not drawn), CCC(C)n1cnc(S(=O)(=O)N(C)c2cccnc2N(C)C)c1 (stereo not drawn) is lower in INHIBITION: 59.03% for the first, 11.9% for the second.

Going from CCC(C)n1cnc(S(=O)(=O)N(C)C)c1 (stereo not drawn) to CCc1ncnc2c1CCN(S(=O)(=O)CC)CC2, the INHIBITION rises from -15.03% to 1.81%.

Compared with O=C(Nc1cccc(CNCc2ccsc2)c1)C1CC1, O=C(Nc1cccc(CNCc2cccs2)c1)C1CC1 is higher in INHIBITION: 30.92% for the first, 62.82% for the second.

Going from O=C(Nc1cccc(CNCc2cccs2)c1)C1CCCC1 to O=C(N1CCCC1)C1(Cc2ccc(-c3cccs3)cc2)CCNC1 (stereo not drawn), the INHIBITION rises from -5.15% to 17.24%.

Compared with CS(=O)(=O)N1CC2(CCN(C3COC3)C2)Cc2ccccc21 (stereo not drawn), c1ccc(N2CCCC3(CCN(Cc4ccsc4)C3)C2)nc1 (stereo not drawn) is higher in INHIBITION: 26.56% for the first, 33.14% for the second.

Compared with O=C(NCCCn1nc2ccccn2c1=O)NC1CCC(O)CC1 (stereo not drawn), CCn1cnnc1C1CCN(C(=O)c2ccccc2F)CC1 is lower in INHIBITION: 8.3% for the first, -19.35% for the second.

First: CCN(C(=O)CNc1cc(C)c(F)cc1C(N)=O)C1CC1
Second: O=S(=O)(Nc1cnn(C2CCOCC2)c1)c1ccc(F)c(F)c1
The INHIBITION of the first is higher: -31.4% for the first, -38.4% for the second.

First: Cc1noc(C)c1S(=O)(=O)NC(=O)COc1ccc2c(c1)CCC2
Second: Cc1cc(OCC(=O)NS(=O)(=O)c2c(C)noc2C)ccc1Cl
The INHIBITION of the first is higher: 56.78% for the first, -12.48% for the second.

Going from Cc1ccc(OCC(=O)NS(=O)(=O)c2c(C)noc2C)cc1C to Cc1cc(C)c(OCC(=O)NS(=O)(=O)c2c(C)noc2C)c(C)c1, the INHIBITION falls from 57.33% to 5.72%.

First: O=C(c1ccccc1)C1CCN(C(=O)CC2COCCN2)CC1 (stereo not drawn)
Second: O=C1N(Cc2ccccn2)C[C@H]2CN(C3CCOCC3)CCN12
The INHIBITION of the first is lower: -13.88% for the first, -8.59% for the second.

Compared with COc1ccc(NC(=O)N2CCC(c3noc(C)n3)CC2)cc1C, CC(C)c1noc(CN2CCN(C(=O)c3cccnc3O)CC2)n1 is higher in INHIBITION: -30.88% for the first, -2.82% for the second.

Compared with Cc1cc(CNc2nccc(N)n2)c2[nH]c(C)c(C)c2c1, Cc1ccc(NCCCNc2nccc(-c3cn(C)nc3C)n2)nc1 is higher in INHIBITION: -5.41% for the first, 37.5% for the second.

First: Cc1ncsc1CCN(C)C(=O)c1ccc(CN2CCCCC2)cc1
Second: Cc1ncsc1CCN(C)C(=O)c1ccc(Cn2cnnn2)cc1
The INHIBITION of the first is lower: -20.75% for the first, 89.46% for the second.

First: Cc1nc(CN(C)C(=O)c2ccc(Cn3cnnn3)cc2)cs1
Second: CN(Cc1ccc(N(C)C)cc1)C(=O)CS(=O)(=O)c1ccc(Cl)cc1
The INHIBITION of the first is higher: 21.57% for the first, 9.02% for the second.

Compared with CCn1cc(CN2CCN(CC(O)c3ccc(C)cc3C)CC2)c(C)n1 (stereo not drawn), CCn1cc(CN2CCN(CC(O)c3cc(C)ccc3C)CC2)c(C)n1 (stereo not drawn) is lower in INHIBITION: 54.9% for the first, -2.2% for the second.

First: CCn1cc(CN2CCN(CC(O)c3ccc(C)cc3C)CC2)cn1 (stereo not drawn)
Second: CCOCC1CN(Cc2cnn(C)c2)Cc2nn(CC3CC3)cc21 (stereo not drawn)
The INHIBITION of the first is higher: 35.73% for the first, -50.35% for the second.

First: c1ccc(C2CCCCN2Cc2nc(-c3cnccn3)no2)nc1 (stereo not drawn)
Second: c1ccc(C2CCCN2Cc2nc(-c3cnccn3)no2)nc1 (stereo not drawn)
The INHIBITION of the first is higher: 6.92% for the first, -5.19% for the second.

First: Nc1nccc(C2CCCCN2Cc2cccc(F)c2)n1 (stereo not drawn)
Second: Cc1nccc(C2CCCCN2Cc2cccc(F)c2)n1 (stereo not drawn)
The INHIBITION of the first is lower: 25.72% for the first, 94.5% for the second.

Compared with Cc1nccc(C2CCCCN2Cc2ccc(F)cc2)n1 (stereo not drawn), Fc1cccc(C2CCCCN2Cc2nc(-c3cnccn3)no2)c1 (stereo not drawn) is higher in INHIBITION: -10.12% for the first, 58.69% for the second.

Compared with Cc1cc(=O)[nH]c(-n2nc(C)c(CCC(=O)Nc3nc(C)cs3)c2C)n1, Cc1oc(-c2ccsc2)nc1CC(=O)NCC(=O)Nc1cn[nH]c1 is higher in INHIBITION: -7.56% for the first, 11.01% for the second.

First: Cc1ccsc1CN1CCn2c(COc3cccnc3)cnc2C1C (stereo not drawn)
Second: CC(NCc1cccs1)c1ccc(OCc2nccn2C)cc1 (stereo not drawn)
The INHIBITION of the first is lower: 3.63% for the first, 63.46% for the second.

Compared with COc1cccc(CNC(=O)CCC2=Nc3ccccc3S(=O)(=O)N2)c1, O=C(Cn1cccn1)NCC1CCCN(Cc2ccccc2)C1 (stereo not drawn) is higher in INHIBITION: -1.65% for the first, 81.59% for the second.

First: CNC(=O)C1Cn2ccnc2C2(CCN(Cc3cccc(C)n3)CC2)O1 (stereo not drawn)
Second: O=C(Cn1cccn1)NCC1CCN(Cc2cc3ccccc3[nH]2)C1 (stereo not drawn)
The INHIBITION of the first is lower: -15.95% for the first, -0.59% for the second.

Compared with CC(C)(C)CC(=O)N[C@@H]1CO[C@H](CNC(=O)c2ccncc2)[C@H]1O, CC(=O)NCC(=O)N1Cc2cc(C#N)ccc2C1c1cnco1 (stereo not drawn) is lower in INHIBITION: 17.9% for the first, -9.91% for the second.

Going from CC(NCc1cnn(C)c1)c1ccc(OCc2nccn2C)cc1 (stereo not drawn) to CC(NCc1ccsc1)c1ccc(OCc2nccn2C)cc1 (stereo not drawn), the INHIBITION falls from 37.18% to 24.05%.

First: CC(CNC(=O)c1c[nH]nn1)Oc1ccccc1Br (stereo not drawn)
Second: CC(CNC(=O)c1c[nH]nn1)Oc1cccc(Br)c1 (stereo not drawn)
The INHIBITION of the first is higher: 67.83% for the first, -10.85% for the second.

Compared with Cc1ccc(OC(C)CNC(=O)c2c[nH]nn2)cc1 (stereo not drawn), CC(C(=O)NCc1ccc(F)cc1)N(C)CCN1CCOCC1 (stereo not drawn) is higher in INHIBITION: -9.5% for the first, 10.71% for the second.

First: CC(C(=O)Nc1cccc(C(F)(F)F)c1)N(C)CCN1CCOCC1 (stereo not drawn)
Second: CC(C(=O)Nc1cccc(F)c1)N(C)CCN1CCOCC1 (stereo not drawn)
The INHIBITION of the first is lower: -18.99% for the first, 57.23% for the second.

Compared with Cc1cnn(CC2CCCCN2CCS(C)(=O)=O)c1 (stereo not drawn), Cn1ccnc1CN1C[C@H]2CN(S(=O)(=O)c3ccccc3)CCN2C1=O is lower in INHIBITION: 44.41% for the first, 15.02% for the second.

First: O=C1N(Cc2cccnc2)C[C@H]2CN(S(=O)(=O)c3ccccc3)CCN12
Second: O=C1N(Cc2ccccn2)C[C@H]2CN(C3CCC3)CCN12
The INHIBITION of the first is lower: 40.83% for the first, 52.36% for the second.
